A selection: hits, their analogues and other compounds. The true share with any hit is near 7.5%.
Rab9 promoter act = Rab9 promoter activation. Potency, µM (doses to about 9.22 µM), without a hit: top-dose activation, negative = inhibition, most hits filed as activators. AID 485297. hit rate 2.8% among 320,000. Huh7 Rab9 promoter-luciferase reporter, luminescence, 24 h; note: % of control where 0% means no effect; nearly all actives have a fitted effect of over 60% in size
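Luciferase signal after 10 min detection reagent at ambient indicates Rab9 promoter upregulation; stably transfected Huh7 cells were treated 24 h with compound in DMSO at 37 °C, 5% CO2.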
ELG1 genotoxic = inducers of genotoxicity in HEK293T ELG1-luciferase cells | HEK293T ELG1-luciferase reporter, luminescence, 16 h | Potency, µM (titrated, usually from 46 µM), inactives show at the top dose activity change, positive = activation, usual class: activators | hit rate 1.3% among 330,000; note: % of control where 0% means no effect; nearly all actives have a fitted effect of over 60% in size
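16 hr compound incubation (37 °C, 5% CO2) of HEK293T cells carrying luciferase-tagged ELG1; luciferase then measured by ONE-Glo luminescence after 30 min at RT.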
Luc counter = Kinase-Glo luciferase inhibition (counter-screen); Q27757; Kinase-Glo luciferase, ATP luminescence, 8 min; Potency, µM (top dose mostly 38.3 µM), for inactives: top-dose activity change, negative = inhibition, actives largely listed as inhibitors; hit rate 0.28% among 200,000; AID 1379; note: % is set by controls: 0 for no effect and ±100 for the full control effect; nearly all actives have a fitted effect of over 60% in size
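Substrate mix (final 50 mM imidazole pH 7.2, 50 mM KCl, 7 mM MgCl2, 10 uM ATP, 0.01% Tween 20, 0.05% BSA) plus pin-tool compound, then Kinase-Glo detection mix; 8 min ambient, luminescence read.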
FLuc modulator = inhibits or activates purified firefly luciferase, miR-21 counter-screen; P08659; purified FLuc, Km substrates, luminescence inhibition; Potency, µM (highest dose often 57.5 µM), for the others: at the top dose activity change, negative = inhibition, hits mostly inhibitors; hit rate 6.9% among 360,000;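 note: plate controls were vehicle for no effect and reference inhibitor for full effect; nearly all actives have a fitted effect of over 55% in size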
Target sequence (P08659 whole entry, looked up): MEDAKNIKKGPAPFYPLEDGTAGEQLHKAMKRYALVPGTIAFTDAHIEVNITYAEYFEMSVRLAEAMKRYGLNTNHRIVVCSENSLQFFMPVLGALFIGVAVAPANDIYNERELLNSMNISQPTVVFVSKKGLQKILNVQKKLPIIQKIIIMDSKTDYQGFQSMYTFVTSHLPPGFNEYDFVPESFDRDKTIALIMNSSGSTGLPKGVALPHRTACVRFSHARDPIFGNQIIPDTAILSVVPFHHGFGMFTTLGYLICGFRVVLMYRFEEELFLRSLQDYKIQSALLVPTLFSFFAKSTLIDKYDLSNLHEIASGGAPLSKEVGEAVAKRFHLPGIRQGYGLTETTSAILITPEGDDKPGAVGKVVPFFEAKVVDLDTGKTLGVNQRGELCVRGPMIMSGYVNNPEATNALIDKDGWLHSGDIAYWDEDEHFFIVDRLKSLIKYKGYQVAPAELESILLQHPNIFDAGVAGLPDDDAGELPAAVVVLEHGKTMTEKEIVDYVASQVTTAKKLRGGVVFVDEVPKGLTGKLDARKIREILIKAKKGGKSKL
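Purified P. pyralis luciferase, 10 nM final, with Km-level 10 uM D-luciferin and 10 uM ATP in 50 mM Tris acetate pH 7.5, 10 mM Mg acetate, 0.01% Tween-20, 0.05% BSA; 6-point qHTS titration about 60 µM downward; luminescence read.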
NPC1 prom act = NPC1 promoter activation | Huh7 NPC1 promoter luciferase reporter, 24 h | Potency, µM (doses to about 9.22 µM), for inactives: top-dose activation, usual class: activators | hit rate 2.4% among 320,000; note: % of control where 0% means no effect; nearly all actives have a fitted effect of over 60% in size
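In 1536-well qHTS, Huh7 cells harboring an NPC1 promoter–luciferase construct received compound for 24 h; activation was quantified by luminescence following luciferase reagent addition.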
SMN2 splice up = enhancers of SMN2 splice variant expression; hit rate 2.8% among 210,000; HEK293 SMN2-luciferase splicing reporter, luminescence, 30-36 h; Potency, µM (titrated, usually from 46.1 µM), without a hit: at the top dose activity change, positive = activation, usual class: activators; note: % of control where 0% means no effect; nearly all actives have a fitted effect of over 55% in size
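HEK293 cells carry an SMN2 […]–luciferase reporter in which exon 7 inclusion puts luciferase in frame. Cells were plated 10-12 h before compound addition, then incubated 30-36 h at 37C. ONE-Glo luminescence was read; sodium butyrate at 4.5 mM final served as control.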
Numbers without * were called inactive; ? = inconclusive; / = no result shown; ! = not confirmed by another sample; [ ] = remark or other dose. Calls come from the whole dose curve; as a rule, active = well fitted curve in the direction sought with a large enough effect; inconclusive = small, poorly fitted or top-dose-only effect, or another doubt; inactive = no such curve, though single readings can be large; an effect the other way counts as inactive or inconclusive. Potency is the fitted concentration of half-maximal effect.

SMILES | Rab9 promoter act | ELG1 genotoxic | Luc counter | FLuc modulator | NPC1 prom act | SMN2 splice up
COc1cc(/C=C/c2cc(C(=O)O)c3ccccc3n2)ccc1OC(F)F | 3.2µM* | 3% | / | 0.43µM* | 3.2µM* | /
O=C(Cc1ccccc1)Nc1ccc2[nH]ncc2c1 | 1% | -5% | / | -18% | 9% | /
CCOCC(=O)Nc1nc2ccc(OC)cc2s1 | 1.4µM* | 5.2µM* | -20% | 12µM* | 2µM* | 11µM*
COc1ccc(OC)c(N/C(C)=C/C(=O)c2ccccc2)c1 | 3.5µM* | ? | -4% | 0.85µM* | 4µM* | 188%
COc1cc2oc(=O)c(CC(=O)N3CCCCC3)c(C)c2cc1OC | / | / | / | -5% | / | -8%
O=C(COc1ccc(Br)cc1Cl)NC(=S)Nc1ccccn1 | ? | 1.6µM* | / | 1.1µM* | ? | /
O=C(NC(=S)Nc1cccc([N+](=O)[O-])c1)C1CCCCC1 | 15% | 10% | / | -9% | 14% | /
Cc1[nH]n(-c2ccccc2)c(=O)c1N=Nc1ccc(C(=O)O)cc1 | 28% | 12% | / | 7.6µM* | 23% | /
O=C(COc1ccc(NC(=O)c2cccs2)cc1)c1ccc(F)cc1 | 18% | 22% | / | 1.9µM* | 11% | /
CC(C)c1nnc(NC(=O)c2sc3ccccc3c2Cl)s1 | ? | 19% | -3% | 4.8µM* | 3.2µM* | ?
COc1cccc(C(=O)Nc2cccc(-c3ccc(N4CCOCC4)nn3)c2)c1 | ? | 3% | / | 2.1µM* | ? | /
COc1cc(CN(C(=O)c2cccc(C)c2)c2ccccn2)cc(OC)c1OC | / | / | / | 5% | / | /
COc1cccc([C@@H]2Oc3ccc(Br)cc3C(=O)[C@H]2OC(=O)NCCOc2ccccc2)c1 | / | / | 0% | / | / | 3%
Cc1cc(NC(=O)C(=O)c2c(C)[nH]c3ccccc23)no1 | -11% | ? | 3% | 5% | -3% | -22%
Cc1cc(NC(=O)c2ccc3c(c2)C(=O)N(C(C)(C)C)C3=O)no1 | ? | ? | / | -3% | 17% | /
COc1cccc2c1-c1c(C(=O)O)cccc1C2=O | -1% | 0% | / | 12% | -4% | /
COc1cccc([C@@H]2Oc3ccc(OC)cc3C[C@H]2OC(=O)Nc2ccc(OC(F)F)cc2)c1 | / | / | -2% | / | / | -12%
CN1CCN(C(=O)CCCN2C(=O)/C(=C/c3ccc(Cl)cc3)SC2=S)CC1 | -7% | -1% | / | -11% | -2% | /
Cc1ccc(CNC(=O)CN2C(=O)C3CCCCN3c3ccc(C(=O)N4CCCC4)cc32)cc1 (configuration not stated) | / | / | / | -9% | / | /
O=C(CSc1ccc(F)cc1)Nc1ccc(C2SCCS2)cc1 | ? | ? | / | 11µM* | ? | /
O=c1[nH]c(/C=C/c2ccccc2F)nc2ccccc12 | 0.25µM* | 12µM* | / | 0.76µM* | ? | /
CCC(=O)N1c2ccc(S(=O)(=O)N3CCCCCC3)cc2CC1C (configuration not stated) | / | / | / | -8% | / | 8%
Cn1ccnc1SCC(=O)c1ccc(O)cc1 | ? | 12% | / | -18% | 24% | /
c1ccc2sc(Nc3nc4cc5c(cc4s3)OCO5)nc2c1 | 1µM* | 5.2µM* | -4% | 2.4µM* | 3.2µM* | 3.2µM*
Oc1[nH]c2ccccc2c1N=Nc1ccccc1F | ? | ? | -3% | ? | ? | 22µM*
SMILES | Rab9 promoter act | ELG1 genotoxic | Luc counter | FLuc modulator | NPC1 prom act | SMN2 splice up
CC1=NOC(=O)/C1=C\c1ccc(-c2ccccc2Br)o1 | -13% | -15% | -20% | 11µM* | -10% | -19%
Cc1cccc(Nc2ncnc3c2cnn3C)c1 | -1% | ? | 2% | -4% | 1% | 2%
Clc1c2c(nc3ccccc13)CCC2 | 2% | -1% | / | ? | -7% | /
Cc1c(CCC(=O)O)c(=O)oc2cc(OCc3ccccc3Br)ccc12 | -3% | -3% | / | ? | -4% | /
Cc1ccc(NC(=O)C2CCCN(C(=O)c3ccc(Cl)cc3)C2)cc1 (configuration not stated) | 27% | 1% | 1% | ? | 2% | -7%
COc1ccc(Nc2cc(C(=O)NCc3ccccc3)c3ccccc3n2)c(OC)c1 | / | / | / | 8.5µM* | / | -1%
Cc1cc(C(=O)N(C)C)sc1-c1ccccc1 | 28% | ? | 2% | 21µM* | ? | 10µM*
N#CC1=C(Nc2ccc(Br)cc2)CCC1 | 7% | ? | -7% | -22% | 0% | /
Nc1nc2c(nc(Br)n2C2CC(O)C(CO)O2)c(=O)[nH]1 (configuration not stated) | / | / | -1% | / | / | -2%
Cc1ccc(Cc2cn3cc(-c4ccccc4)nc3s2)cc1 | / | / | / | 0.15µM* | / | 2.8µM*
CCn1nnc(NC(=O)c2cc3ccccc3o2)n1 | ? | 15µM* | 1% | 15µM* | ? | 32µM*
Cc1ccc(-c2ccc(/C=C/C(=O)c3ccccc3)o2)cc1 | 3% | 1% | 0% | ? | -1% | 14%
Cc1ccc(/C(N)=N/OC(=O)CCc2ccccc2)cc1 | 9% | ? | / | 15µM* | 21% | /
CCCCn1nnc(NC(=O)c2cc3ccccc3o2)n1 | 1.6µM* | 6.5µM* | 0% | ? | 3.2µM* | ?
Cc1oc2ncn(CC(C)C)c(=O)c2c1C(=O)N1CCN(c2cccc(C(F)(F)F)c2)CC1 | / | / | / | 8% | / | /
CCOc1ccccc1NC(=O)c1nnn(CC(=O)Nc2ccc3c(c2)OCO3)c1N | -4% | 3% | / | -18% | -2% | /
CN(Cc1ccccc1)C(=O)Nc1ccc2c(c1)N(C)C(=O)c1ccccc1S2 | / | / | / | 1% | / | /
N#C/C(=C\c1ccc(O)cc1)C(=O)N1CCCC1 | -1% | 4% | / | -12% | -3% | /
CNC(=O)NC(=S)NC(=O)c1ccc(OC)cc1 | 21% | 10% | 1% | -17% | 17% | -1%
CC1(C)C(=O)Nc2ccccc2N1C(=O)COc1ccc(C#N)cc1 | / | 0% | / | / | / | /
CC(=O)N1CCN(C(=O)CNC(=O)c2cccs2)CC1 | -3% | -2% | / | / | 0% | /
Clc1cccc(N/N=C/c2ccc(N3CCOCC3)cc2)c1 | ? | 15% | 1% | 13µM* | ? | ?
C/C(=N\NC(=O)c1cccc(C)c1)c1cccc(NC(=O)c2ccco2)c1 | -5% | 3% | -3% | 15µM* | 1% | 4%
